Vaccinia mCherry – qHTS for Stage-Specific Inhibitors of Vaccinia Orthopoxvirus: mCherry Reporter Primary qHTS; Vaccinia virus mCherry reporter infection, fluorescence; Potency, µM (highest dose often 36.5 µM), without a hit: at the top dose activity change, negative = inhibition, most hits filed as inhibitors; hit rate 0.63% among 310,000; calls by dose curve; tested in A549 cells; further: nearly all actives have a fitted effect of over 35% in size
Vaccinia Venus – qHTS for Stage-Specific Inhibitors of Vaccinia Orthopoxvirus: Venus Reporter Primary qHTS; AID 720580, 2013; hit rate 0.46% among 330,000; Vaccinia virus Venus reporter expression, fluorescence; Potency, µM (doses to about 36.5 µM), inactives show top-dose activity change, negative = inhibition, usual class: inhibitors; calls by dose curve; tested in A549 cells; further: nearly all actives have a fitted effect of over 30% in size
LASV entry inh – qHTS for Inhibitors of binding or entry into cells for Lassa Virus | Lassa virus pseudotype entry inhibition, cell reporter | Potency, µM (top dose mostly 37.9 µM), for the others: at the top dose activity change, negative = inhibition, most hits filed as inhibitors | hit rate 1.2% among 300,000; calls by dose curve; tested in HEK293 cells; further: nearly all actives have a fitted effect of over 50% in size
MARV entry inh – qHTS for inhibitors of binding or entry into cells for Marburg Virus; Marburg virus pseudotyped entry inhibition, cell reporter; Potency, µM (doses to about 37.8 µM), without a hit: at the top dose activity change, negative = inhibition, actives largely listed as inhibitors; hit rate 1.8% among 300,000; AID 540276, 2011; calls by dose curve; tested in HEK293 cells
FMDV inh – High Throughput Screening for Foot and Mouth Disease Virus Antivirals; FMDV antiviral cell-based qHTS; Potency, µM (top dose mostly 57.9 µM), inactives show at the highest dose activity change, negative = inhibition, usual class: inhibitors; hit rate 1.2% among 410,000; AID 1159524, 2015; calls by dose curve; tested in HEK293T cells; further: read-out not given here; nearly all actives have a fitted effect of over 45% in size
Sm TGR inh – qHTS Assay for the Inhibitors of Schistosoma Mansoni Peroxiredoxins | Schistosoma mansoni thioredoxin glutathione reductase (TGR), Q962Y6 | Potency, µM (titrated, usually from 114 µM), without a hit: at the top dose activity change, negative = inhibition, usual class: inhibitors | hit rate 3% among 360,000 | AID 485364, 2010 | purified TGR, DTNB reduction, TNB absorbance 405 nm; active means well fitted inhibition curve with a large enough effect; inconclusive means small, poorly fitted or top-dose-only effect; inactive means no such curve, though single readings can be large or run the other way; further: nearly all actives have a fitted effect of over 60% in size
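First, TGR (20 nM dispensed) and NADPH were mixed with compound. Second, a 15 min room-temperature incubation followed. Third, further NADPH and then DTNB were added to start the reaction. Finally, TNB absorbance was monitored kinetically.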
* hit, by the source's call; i = inactive; ? = inconclusive; / = no result given; [ ] = remark or other dose. In the library only some 5.4% were active in any assay of this set; here they are far more common. On the % scale 0 is the no-effect control and ±100 the full control effect; potency means the concentration at half of the fitted maximal effect.

SMILES	Vaccinia mCherry	Vaccinia Venus	LASV entry inh	MARV entry inh	FMDV inh	Sm TGR inh
COc1ccc(Cn2nnnc2C(C(C)C)N2CCN(c3ccccc3OC)CC2)cc1 (stereo not drawn)	/	?	?	?	25.1µM*	8.2%
C/C(=N\NC(=O)c1ccc(F)cc1)c1ccc(N2CCOCC2)cc1	-9.3%	-15.6%	4.2%[46.1 µM]	?	-8.6%	-1.0%
Cc1ccc(NC(=O)C(=O)NCC(c2ccc3c(c2)OCO3)N2CCN(c3ccccc3)CC2)cc1 (stereo not drawn)	-13.4%	-12.6%	-7.8%[46.1 µM]	/	-6.0%	2.7%
Cc1ccccc1C(=O)N1CCN(c2ccc(NC(=O)c3ccco3)cc2Cl)CC1	?	?	10µM*	?	?	-15.6%
COc1ccc(C2=CC(c3ccc(OC)c(OC)c3)n3nnnc3N2)c(OC)c1 (stereo not drawn)	-12.8%	-13.3%	-6.0%	1.7%	-11.8%	39.8µM*
N#Cc1c(NC2CCCCC2)nc(-c2ccco2)c2c1CCCC2	/	-0.3%	-12.9%	0.2%[46.1 µM]	0.0%	35.5µM*
O=C(CN1C(=O)CC(c2ccco2)Sc2ccccc21)Nc1ccc(Br)cc1 (stereo not drawn)	0.3%	-3.6%	/	7.5%[46.1 µM]	-21.2%	-8.2%
COc1cccc(NC(=O)CSC2=Nc3ccccc3C3=NC(CCC(=O)NC4CCCCC4)C(=O)N23)c1 (stereo not drawn)	-9.4%	-12.3%	21.1%[46.1 µM]	/	-28.6%	10.7%
CCOc1ccc(N2C(=O)CC(NCC#N)C2=O)cc1 (stereo not drawn)	/	/	/	/	-17.1%	2.82µM*
CCOc1ccc(NC(=O)c2cnn3c2NC(c2cccc(OC)c2)=CC3c2ccccc2)cc1 (stereo not drawn)	?	-26.5%	?	/	-22.2%	4.5%
Cc1ccc(CCNC(=O)CN2C(=O)COc3ccc(S(=O)(=O)N4CCCCCC4)cc32)cc1	-12.7%	-9.9%	-0.6%[46.1 µM]	/	6.6%	5.2%
Cc1cc(N/N=C/c2cccc(Cl)c2)nc(-n2nc(C)cc2C)n1	?	?	?	?	-8.6%	3.7%
CSc1nsc(SCC(=O)Nc2ccc(NC(C)=O)cc2)n1	-14.1%	-8.8%	21.1%	4.4%[46.1 µM]	1.2%	-9.0%
CCc1oc(C(=O)OC)cc1CSC(=N)N	-12.2%	-23.8%	-26.6%	?	-16.5%	20µM*
CC1(C(=O)Nc2cccc(C#N)c2)CCN1C(=O)Cc1ccc(-c2ccccc2)cc1 (stereo not drawn)	11.2%	-24.2%	/	/	25.1µM*	/
O=C(CNC(=O)c1cccc(F)c1)N/N=C/c1cc(Br)ccc1OC(=O)/C=C/c1ccco1	/	/	?	18.3µM*	-16.1%	?
NS(=O)(=O)c1ccc(N=Nc2c(O)[nH]c3ccc(-c4cnco4)cc23)cc1	/	/	12.5µM*	/	/	/
Cc1cc(-c2ccnc(-n3ncc(C(=O)NCC4CCCO4)c3C3CC3)n2)c(C)s1 (stereo not drawn)	-18.0%	2.5%	/	/	44.2%	/
Cc1nnc(NC(=O)C2CC(=O)N(c3ccc4c(c3)OCCO4)C2)s1 (stereo not drawn)	/	/	/	/	-11.5%	2.6%
COC(=O)c1ccccc1NC(=O)c1cc(=O)c2ccc(C)c(C)c2o1	-2.1%	4.6%	7.9%[46.1 µM]	15.5%[46.1 µM]	-20.5%	-0.7%
COCCCN1C(=O)c2[nH]nc(-c3ccccc3O)c2C1c1ccc(OC)cc1 (stereo not drawn)	-9.3%[7.34 µM]	-6.7%[7.34 µM]	?	-46.2%[46.1 µM]	1.0%	-10.6%
Cc1cccc(C)c1N(CC(=O)Nc1cc(Cl)ccc1Oc1ccccc1)S(C)(=O)=O	/	?	?	?	-25.8%	1.9%
CCOC(=O)c1sc2ccccc2c1S(=O)(=O)N1CCN(c2cccc(C)c2)C(C)C1 (stereo not drawn)	-12.7%	-9.6%	?	/	-14.3%	-1.7%
Cn1c(SCC(=O)N/N=C/C=C\c2ccco2)nc2ccccc21	/	/	-3.6%	-6.6%	-9.8%	22.4µM*
O=C(CCC(=O)Nc1ccc(Cl)cc1Cl)N/N=C/c1ccc([N+](=O)[O-])o1	?	?	?	?	-25.4%	?
CCc1ccc(NC(=O)CN2CCCN(Cc3cccc(Cl)c3)S2(=O)=O)cc1	-19.2%	-14.4%	?	/	-12.3%	-1.8%
